From PubChem BioAssay come the findings set out here.

The structures appear in SMILES notation. Results filed as inconclusive are left out. Activity calls are given as the source filed them.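 How the source made its calls, unless noted: active means viability at or under a set limit in both replicates, limit being median viability minus 3 SD (cut at about 48% in these data, passing the limit was not always enough); inconclusive means at or under the limit in just one replicate; inactive means at or above the limit in both replicates.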

A short description of test [1]: Her2 expression decrease, cell viability multiplex – SKBR3 breast tumor cells, AlphaScreen, ATP viability, primary screen (AID 461;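 active means Her2 level under about 52% in both replicate screens, with viability over 70% of control, limit read from the data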;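 on Her2 level: lower value means less Her2 protein in the cells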;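 on viability: percent of carrier control wells set as 100% viability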). Conditions: SKBR3 Her2 protein level, 18-24 h, measured here: SKBR3 viability, ATP luminescence, at 10 µM.
For test [2], the target named is Receptor tyrosine-protein kinase erbB-2 (Homo sapiens) (UniProt P04626). The test is described as above. As to conditions: 18-24 h, at 10 µM, stronger effect = lower value.
The nature of test [3]: reduced viability of SK-BR-3 breast cancer cells – cell-based, 24 h, human, pilot screen (AID 572;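 active means viability at or below 10% of carrier control in both of two separate runs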;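 further: compound exposure lasted between 18 and 24 h rather than exactly 24 h; 100% = carrier-treated control wells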). As to conditions: SK-BR-3 viability, CellTiter-Glo luminescence, at 10 µM, stronger effect = lower value.
Test [4] in a line: HUVEC growth inhibition – cell-based, human, primary screen (AID 575;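 active means viability at or below 30% in both replicate assays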;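 further: 100% = median of untreated cell wells with 0.1% DMSO on each plate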). Conditions: HUVEC proliferation, CellTiter-Glo luminescence, 72 h; at 10 µM; stronger effect = lower value.
A short description of test [5]: H69AR cell proliferation blockers – human, duplicate replicates, primary screen (AID 580).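 Further: 100% = mean luminescence of untreated wells and 0% = no signal.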 Conditions: H69AR lung tumor cells viability, ATP luminescence, 72 h; at 10 µM; stronger effect = lower value.
The nature of test [6]: MRP1 drug-resistance reversers in H69AR cells – cell-based, doxorubicin co-treatment, pilot screen (AID 601;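 active means viability loss from added drug above about 55%, and viability with drug at most 40%, in both replicates, limit read from the data, passing the limit was not always enough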). As to conditions: CellTiter-Glo, 72 h, at 10 µM; for differential viability (reversal): stronger effect = higher value.
Test [7] can be described thus: yeast transport mutant growth inhibition pilot in 384-well plates, post-Golgi transport modulator project (AID 636; in the data active means inhibition above about 31%). As to conditions: absorbance 615 nm, about 18 h, stronger effect = higher value.
Test [8] is described as follows: growth suppression of yeast trafficking mutant, preliminary HTS, modulators of trafficking downstream of Golgi apparatus project, 1536-format plate, OD 615 nm (AID 637; in the data active means inhibition above about 30%). As to conditions: yeast transport mutant growth, absorbance 615 nm, 18 h; stronger effect = higher value.
Test [9] is described as follows: S. cerevisiae growth inhibition in permissive medium (OD615), pilot counter-assay for S. cerevisiae lifespan shortening project, permissive growth control (AID 705;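 active means growth inhibition above 25% in both replicates, a cutoff set 3 SD above the mean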). As to conditions: OD615, 24 h, at 10 µM, stronger effect = higher value.
Test [10] can be described thus: S. cerevisiae growth inhibition in restrictive medium, OD615, pilot screen, restrictive growth control, yeast lifespan reduction project (AID 706;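 active means growth inhibition above a set limit, 3 SD over mean compound inhibition, in both replicates, cut at about 43% in these data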;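 further: modified DeaD lifespan yeast strain shifted to restrictive glucose medium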). As to conditions: OD615, 48 h, at 10 µM, stronger effect = higher value.
The nature of test [11]: doxorubicin toxicity protection in MRP-1 cells – H69AR cells, CellTiter-Glo, duplicate, MRP-1 activator project, pilot screen (AID 807;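 active means viability increase at or above a cutoff of the median across tested compounds plus 3 SD, cut at about 8.5% in these data, passing the limit was not always enough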;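 further: compound pretreatment 18-22 h then 72 h combined with doxorubicin; 0% = doxorubicin alone and 100% = vehicle without doxorubicin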). As to conditions: H69AR viability with doxorubicin, CellTiter-Glo luminescence; at 10 µM; stronger effect = higher value.
The nature of test [12]: viability of HCT116 without oncogenic beta-catenin – human colon tumor cells, pilot screen (AID 823;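 active means cell viability at or below a set limit in both duplicate runs, the limit being the all-compound median minus 4 SD, cut at about 23% in these data, passing the limit was not always enough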;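 further: 0% = wells killed by 20 µM Hyamine and 100% = untreated DMSO cell wells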). Conditions: HCT116 beta-catenin knockout viability, CellTiter-Glo, 60 h; at 10 µM; stronger effect = lower value.
The nature of test [13]: viability of PTEN-null HCT116 cells – cell-based, HCT116 clonal line, CellTiter-Glo, pilot screen (AID 824;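 active means viability at or below 27.92% in each of two runs, the all-compound median minus 4 SD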;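 further: 0% = 20 µM Hyamine control and 100% = vehicle cell control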). As to conditions: HCT116 PTEN-deleted viability, 60 h, at 10 µM, stronger effect = lower value.
The nature of test [14]: RAM pathway blockade in budding yeast – dse1pr::URA3 reporter, 5-FOA selection, pilot screen (AID 869;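 active means inhibition over a set limit, the all-compound mean plus 3 SD, in both replicate runs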;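 further: 0% = DMSO wells with no growth and 100% = 10 µM 1-NA-PP1 with full growth; RAM network block rescues cells from 5-FOA so hits raise OD615 growth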). Conditions: S. cerevisiae dse1pr::URA3 5-FOA growth, OD615, 2 d; at 10 µM; stronger effect = higher value; strain carries analog-sensitive mutant Cbk1 kinase.
Test [15] can be described thus: RAM signaling pathway blockade in yeast – S. cerevisiae, Pdr1DBD-CYC8 efflux-inhibited sensitized strain, primary screen (AID 1298;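 active means RAM network inhibition above 8.4% in each of two replicates, 3 SD over the compound average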;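 further: 0% = DMSO untreated cells without growth and 100% = 10 µM 1-NA-PP1 full growth; higher means more yeast growth rescued from 5-FOA killing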). As to conditions: S. cerevisiae cbk1-as DSE1-URA3 strain, 5-FOA growth OD615, 2 d; at 50 µM; stronger effect = higher value.
The mark [16] stands for this setting: H69AR cells + 2 uM doxorubicin, measured here: viability with 2 uM doxorubicin, stronger effect = lower value.
The mark [17] stands for this setting: H69AR cells, compound alone cytotoxicity.

Chain of Receptor tyrosine-protein kinase erbB-2 (Homo sapiens) (P04626 whole entry, looked up): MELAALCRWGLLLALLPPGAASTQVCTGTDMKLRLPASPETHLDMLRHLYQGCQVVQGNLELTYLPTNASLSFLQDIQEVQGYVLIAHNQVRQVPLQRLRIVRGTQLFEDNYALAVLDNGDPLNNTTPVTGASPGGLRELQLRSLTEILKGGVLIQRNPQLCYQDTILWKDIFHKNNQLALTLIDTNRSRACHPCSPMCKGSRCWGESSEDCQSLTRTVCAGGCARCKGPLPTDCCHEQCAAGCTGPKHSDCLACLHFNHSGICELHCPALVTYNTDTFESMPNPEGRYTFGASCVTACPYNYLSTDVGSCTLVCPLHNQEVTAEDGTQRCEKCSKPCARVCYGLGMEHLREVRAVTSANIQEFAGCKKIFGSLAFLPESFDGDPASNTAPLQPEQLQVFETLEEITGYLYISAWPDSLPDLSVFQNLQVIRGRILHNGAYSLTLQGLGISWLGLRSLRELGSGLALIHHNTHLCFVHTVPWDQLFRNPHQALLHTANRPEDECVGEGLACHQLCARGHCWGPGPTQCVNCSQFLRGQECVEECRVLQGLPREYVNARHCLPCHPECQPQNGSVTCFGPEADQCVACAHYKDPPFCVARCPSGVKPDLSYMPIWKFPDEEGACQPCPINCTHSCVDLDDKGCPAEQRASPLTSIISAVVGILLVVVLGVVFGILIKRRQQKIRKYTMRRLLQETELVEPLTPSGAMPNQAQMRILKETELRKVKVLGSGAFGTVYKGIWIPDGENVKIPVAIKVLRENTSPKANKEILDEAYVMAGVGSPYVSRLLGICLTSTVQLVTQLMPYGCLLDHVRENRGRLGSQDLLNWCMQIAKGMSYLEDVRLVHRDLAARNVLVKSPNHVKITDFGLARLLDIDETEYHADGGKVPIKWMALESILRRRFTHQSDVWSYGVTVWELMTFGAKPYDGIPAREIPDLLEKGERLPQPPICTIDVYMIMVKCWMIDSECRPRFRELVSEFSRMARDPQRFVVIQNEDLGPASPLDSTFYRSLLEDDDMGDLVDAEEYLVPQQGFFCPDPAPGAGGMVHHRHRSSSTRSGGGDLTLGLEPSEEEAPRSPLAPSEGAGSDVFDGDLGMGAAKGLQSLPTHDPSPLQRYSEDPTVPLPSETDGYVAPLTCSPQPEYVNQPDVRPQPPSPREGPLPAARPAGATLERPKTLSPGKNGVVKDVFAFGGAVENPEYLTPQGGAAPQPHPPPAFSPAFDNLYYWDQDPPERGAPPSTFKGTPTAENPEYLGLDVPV

Consider `c1ccn2c(SCc3ccc4c(c3)OCCO4)nnc2c1`, for which the viability in test [1] is 108%; in test [3], 108% (inactive); in [4], 93.8% (inactive); in test [5] it was 92.1% (inactive); in test [6] (setting [16]), 91.7%; in [6] (setting [17]), 92.1%. For the same molecule, the figures for the viability in test [12] and in test [13] were 96.6% (inactive) and 99.2% (inactive), respectively. Moreover, the Her2 level in [2] is 108% (inactive). In test [6] (H69AR cells + 2 uM doxorubicin), the differential viability (reversal) is 0.37% (inactive). Also, the inhibition was -3.47% (inactive) in test [7], 1.67% (inactive) in [8] and 0.305% (inactive) in test [14]. Moreover, the results for the growth inhibition in test [9] and in test [10] were 6.86% (inactive) and 12.2% (inactive), respectively. Besides, the viability increase in test [11] was -0.85% (inactive). In addition, the RAM network inhibition in [15] is 5.34% (inactive).
Take `COc1ccc(C2C(C(=O)N3CCC(C)CC3)c3ccccc3C(=O)N2C)cc1` (stereo not given): the viability is 109% in test [1]; 109% (inactive) in test [3]; 108% (inactive) in [4]; 94.9% (inactive) in [5]; 96.1% in [6] (setting [16]); 94.9% in [6] (setting [17]). Further, the viability in [12] is 83.3% (inactive); in [13], 82.9% (inactive). Moreover, in [2], the Her2 level was 112% (inactive). The differential viability (reversal) in test [6] (H69AR cells + 2 uM doxorubicin) was -1.18% (inactive). Besides, the inhibition in [7] was 1.23% (inactive); in [8] it was 9.84% (inactive); in test [14] it was 2.41% (inactive). Also, the growth inhibition is -17% (inactive) in [9] and -12% (inactive) in [10]. Also, in [11], the viability increase was -2.5% (inactive). Also, the RAM network inhibition in test [15] is 7.41% (inactive).
Turning to `COc1cccc(NC(=O)C2CCCN(S(=O)(=O)c3cccc4cccnc34)C2)c1` (stereo not given), the viability in test [1] was 106%; in [3], 106% (inactive); in test [4], 77.8% (inactive); in [5], 82.7% (inactive); in test [6] (setting [16]), 89.3%; in test [6] (setting [17]), 82.7%. The results for the viability in test [12] and in test [13] were 72.4% (inactive) and 70.6% (inactive), respectively. Besides, the Her2 level in [2] was 102% (inactive). Further, the differential viability (reversal) in test [6] (H69AR cells + 2 uM doxorubicin) was -6.64% (inactive). For the same molecule, the inhibition in test [7] was -5.73% (inactive); in test [8], -5.5% (inactive); in test [14], 1.77% (inactive). For the same molecule, the figures for the growth inhibition in test [9] and in test [10] were -12.6% (inactive) and -6.68% (inactive), respectively. For the same molecule, the viability increase in [11] was -1.5% (inactive). In [15], the RAM network inhibition was 3.85% (inactive).
In the case of `CCCNc1nc(N2CCOCC2)nc(N2CCOCC2)n1`, the viability in [1] is 97.5%; in test [3], 97.5% (inactive); in [4], 109% (inactive); in test [5] it was 90.5% (inactive); in test [6] (setting [16]), 93.9%; in test [6] (setting [17]), 90.5%. The viability is 92.8% (inactive) in test [12] and 102% (inactive) in test [13]. Moreover, the Her2 level in test [2] is 110% (inactive). The differential viability (reversal) in test [6] (H69AR cells + 2 uM doxorubicin) was -3.39% (inactive). The figures for the inhibition in test [7], in test [8] and in test [14] were -0.52% (inactive), -7.38% (inactive) and 1.26% (inactive), respectively. In addition, the growth inhibition in test [9] is -4.61% (inactive); in test [10], 2.38% (inactive). In addition, the viability increase in [11] is -0.12% (inactive). Further, the RAM network inhibition in test [15] was 2.19% (inactive).
As for `CCOC(=O)c1sc2nc(NC(=O)C3CCCCC3)sc2c1C`, the viability is 95.5% in test [1]; 95.5% (inactive) in test [3]; 58.7% (inactive) in test [4]; 76.9% (inactive) in test [5]; 75.7% in [6] (setting [16]); 76.9% in [6] (setting [17]). The figures for the viability in test [12] and in test [13] were 89.1% (inactive) and 95.2% (inactive), respectively. In addition, the Her2 level in [2] is 92.5% (inactive). Also, the differential viability (reversal) in test [6] (H69AR cells + 2 uM doxorubicin) was 1.21% (inactive). Besides, the inhibition was -0.4% (inactive) in [7], -7.21% (inactive) in test [8] and 3.21% (inactive) in test [14]. Also, the growth inhibition was -4.09% (inactive) in test [9] and -7.62% (inactive) in [10]. Besides, the viability increase in test [11] is -0.22% (inactive). The RAM network inhibition in test [15] is 4.73% (inactive).
